Drawing on PubChem BioAssay (EPA / NIEHS), this text covers outcome and AC50 for 32 compounds.

Activity calls are given as the source filed them. Rule for the calls: active = hit-call score of the fitted dose curve at least 0.9, where 1 is the maximum; inactive = score below 0.9.

Usually AC50 stands for the midpoint of the concentration-response curve, whichever way the signal moves.

The nature of the test: CCTE_Mundy_HCI_Cortical_Synap_Neur_Matur_CellBodySpotCount: CCTE's Synaptogenesis and Neurite Maturation Assay in rat cortical cells for Cell Body Spot Count, Mundy Lab (AID 2284223). As for the experimental part: CCTE_Mundy_HCI_Cortical_Synap&Neurite_Matur is a multiplexed, cell-based-readout assay that uses rat primary cortical cells with measurements taken at 288.33 hours after chemical dosing in a microplate: 96-well plate.CCTE_Mundy_HCI_Cortical_Synap_Neur_Matur_CellBodySpotCount is one of eight components of the CCTE_Mundy_HCI_Cortical_Synap&Neurite_Matur assay. It measures synaptogenesis and neurite maturation related to number of cell body-associated synapses (synaptophysin puncta) per neuron using High Content Imaging of fluorescently labelled markers.[…] Using a type of morphology reporter, loss -of-signal activity can be used to understand developmental effects.
Cells are plated onto 96 well plates and allowed 2 hr for attachment to the substrate. At days in vitro (DIV) 5, Cytosine Arabinoside (AraC) is added to arrest glial cell growth. Chemicals are dosed and a media change is performed at DIV 7 of differentiation and is continued through DIV 12 when the experiment is terminated. Cells are fixed with […] and Hoechst Dye. Cells are stained using Millipore Mouse anti-MAP2MAB3418 (1:800) and Millipore Rabbit anti-Synaptophysinsc-1750 (1:250) primary antibodies and Alexa Fluor-488 goat anti-mouse and AlexaFluor-546 goat anti-rabbit secondary antibodies to label neuronal cell nuclei, synapses and neurites. A Cellomics ArrayScan VTi HCS Reader is used for automated image acquisition and analysis of neurite outgrowth.
`Cc1ccc(OP(=O)(Oc2ccc(C)cc2)Oc2ccc(C)cc2)cc1` (tested in a mixture with another compound): the compound was classed as inactive.
On the same count and under the same terms, in the case of `CC1(C)[C@H](C=C(Cl)Cl)[C@@H]1C(=O)O[C@@H](C#N)c1cccc(Oc2ccccc2)c1` it was “inactive”.
Still for that read-out and setting: in the case of `[CH3][Hg][Cl]` it was “inactive”; in that of `CNC(=N[N+](=O)[O-])NCC1CCOC1` (configuration not stated), “inactive”; in that of `[CH3][Sn]([CH3])[CH3]`, “inactive”.
Take `CN1C(=O)CN=C(c2ccccc2)c2cc(Cl)ccc21`: the result was inactive.
As for `CCC[CH2][Sn]([CH2]CCC)([CH2]CCC)[O][Sn]([CH2]CCC)([CH2]CCC)[CH2]CCC`, the AC50 is 0.0311 µM (active).
As for `CCOP(=S)(OCC)SCS(=O)C(C)(C)C` (configuration not stated), the outcome was inactive.
Consider `CC1(C)C(C=C(Cl)Cl)C1C(=O)O[C@H](C#N)c1cccc(Oc2ccccc2)c1` (some centres not stated), for which the AC50 was 12 µM (active).
`CCOP(=O)(OCC)OC(Cl)C(Cl)(Cl)Cl` (configuration not stated): the result was inactive.
Consider `CC1(C)[C@H](C=C(Cl)Cl)[C@H]1C(=O)OCc1c(F)c(F)cc(F)c1F`, for which the AC50 was 12.8 µM (active).
In the case of `CCOP(=O)(OCC)SCSC(C)(C)C`, the call was inactive.
For the compound `O.O.O.O.O.[Cd+2].[Cd+2].[Cl-].[Cl-].[Cl-].[Cl-]`, the compound was classed as inactive.
Take `[Cd+2].[Cl-].[Cl-]`: the AC50 was 6.06 µM (active).
On to `C=CCN1CC[C@]23c4c5ccc(O)c4O[C@H]2C(=O)CC[C@@]3(O)[C@H]1C5`, for which the compound was classed as inactive.
Same read-out and setting: with `CCOP(=O)(Oc1cnc(C(C)(C)C)nc1)OC(C)C` (configuration not stated) the entry was “inactive”.
With `O=[As]O`, the AC50 is 5 µM (active).
Regarding `Brc1ccc(Oc2ccc(Br)cc2Br)c(Br)c1`, the call was inactive.
Regarding `CC1(C)C(C=C(Cl)c2ccc(Cl)cc2)C1C(=O)OC(C#N)c1ccc(F)c(Oc2ccccc2)c1` (configuration not stated), the outcome was inactive.
Same read-out and setting: in the case of `COC(=O)[C@H]1[C@@H](OC(=O)c2ccccc2)C[C@@H]2CC[C@H]1N2C` it was “inactive”.
Take `C[n+]1ccc(-c2cc[n+](C)cc2)cc1`: the AC50 was 14.4 µM (active).
Regarding `C[C@H](N)Cc1ccccc1`, the compound was called inactive.
The same measure, in the same setting: with `O=C(O)CNCP(=O)(O)O` the entry was “inactive”; with `Cn1nc(C(F)(F)F)c(CS(=O)(=O)C2=NOC(C)(C)C2)c1OC(F)F`, “inactive”.
Same read-out and setting: in the case of `CN[C@]1(c2ccccc2Cl)CCCCC1=O` it was “inactive”; in that of `CCOP(=O)(OCC)SCSCC`, “inactive”; in that of `C#CCN(C)[C@H](C)Cc1ccccc1`, “inactive”.
With `CC1(C)[C@H](C(=O)O[C@H](C#N)c2cccc(Oc3ccccc3)c2)[C@@H]1C=C(Br)Br`, the compound was classed as inactive.
The same measure, in the same setting: in the case of `COP(=O)(OC)SCN1C(=O)c2ccccc2C1=O` it was “inactive”.
As for `CC(=O)[O-].[Tl+]`, the AC50 is 30.1 µM (active).
For `CC(=O)[O-].CC(=O)[O-].O.O.O.[Pb+2]`, the compound was called inactive.
On the same count and under the same terms, with `CC1(C)[C@@H](C=C(Cl)Cl)[C@@H]1C(=O)O[C@@H](C#N)c1ccc(F)c(Oc2ccccc2)c1` the entry was “inactive”.
